IMPase Li cell – IMPase inhibition in cells with lithium potentiation; CHO-M1 cells, IP1 TR-FRET (IP-One), carbachol + lithium; Potency, µM (doses to about 59.4 µM), for inactives: at the highest dose activity, negative = IMPase inhibition, usual class: inhibitors; 210,000 tested, 0.35% active; AID 1457; active = well fitted curve in the direction sought with a large enough effect; inconclusive = small, poorly fitted or top-dose-only effect, or another doubt; inactive = no such curve, though single readings can be large; an effect the other way counts as inactive or inconclusive;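 note: IP1 builds up when IMPase is blocked and the TR-FRET signal falls; potency is the fitted concentration of half-maximal effect; plate controls were basal vehicle for no effect and high inhibitor control for full effect; nearly all actives have a fitted effect of over 50% in size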
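CHO cells stably expressing M1 receptor (2000/well, cultured 16–30 h) treated 30 min at 37C with compound plus low lithium. Cytosolic IP1 by TR-FRET (665/620 ratio and 620 channel) after 10 min lysis; AC50 by Hill fit.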
HPGD block – blocks human HPGD enzyme activity; P15428; purified HPGD, NADH fluorescence kinetic, PGE2 substrate; Potency, µM, inactives show at the highest dose activity change, negative = inhibition, actives largely listed as inhibitors; 150,000 tested, 4.3% active; AID 894; note: potency is the fitted concentration of half-maximal effect
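NADH formation kinetics: reaction with 30 uM PGE2 and 1 mM NAD+ (final), 20 nM enzyme, Tris-HCl pH 8 with Tween 20, after 15 min compound preincubation at room temperature. Fluorescence change, last versus first of five reads.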
PNC assembly inh – blocks assembly of the perinucleolar compartment; PC3M PTB-GFP, PNC prevalence imaging, 16 h; hits give low values; 140,000 tested, 3.1% active; activity change (PNC), negative = inhibition, % at 10 µM;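 active = readout at or below -70, meaning at least 70% loss of cells showing the perinucleolar compartment, a nuclear body marking cancer cells; inconclusive = readout between -30 and a set limit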;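 note: plate controls were DMSO wells for no effect and camptothecin positive control wells for full effect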
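PC3M cells stably expressing PTB-GFP, 750–1000 cells/well, treated 16 h at 37 °C with compound (23 nl of library stock), in duplicate. After paraformaldehyde fixation and Hoechst stain, imaged at 20x; PNC prevalence scored by image analysis.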
ALDH1A1 inh – inhibitors of human aldehyde dehydrogenase 1A1 | Purified ALDH1A1, NADH fluorescence, propionaldehyde substrate | Potency, µM (titrated, usually from 75.3 µM), inactives show top-dose activity, negative = inhibition, actives largely listed as inhibitors | 220,000 tested, 7.3% active | AID 1030;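 note: potency is the fitted concentration of half-maximal effect; plate controls were no enzyme wells and a reference inhibitor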
IMPase inh – cell-permeable inhibitors of inositol monophosphatase (IMPase) | inhibition (IP1 accumulation), % at 46.1 µM | P97697 | CHO-M1 cells, IP1 accumulation, HTRF TR-FRET ratio | AID 901 | 120,000 tested, under 10 active; active = well fitted curve in the direction sought with a large enough effect in the signal ratio, not every such curve was filed as active; inconclusive = small, poorly fitted or top-dose-only effect, or a change in a side signal; inactive = no such curve, though single readings can be large or run the other way; the % refers to the signal ratio;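 note: cells stimulated with carbachol in lithium chloride buffer; plate controls were DMSO basal wells for no effect and reference inhibitor wells for full effect; higher means more IMPase inhibition seen as more IP1 and lower FRET ratio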
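CHO-M1 cells (CHO stably expressing M1 receptor), compound up to 46 uM final, stimulated with carbachol (50 uM as added) in buffer with 50mM LiCl, pH 7.4, 30 min at 37C. Cytosolic IP1 read by TR-FRET; AC50 from Hill fits.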
NPSR antag – neuropeptide S receptor (human) antagonism, cAMP; Q6W5P4; CHO-NPSR cells, cAMP TR-FRET, antagonist mode; Potency, µM (titrated, usually from 38.3 µM), for inactives: at the top dose activity change, negative = inhibition, hits mostly inhibitors; 220,000 tested, 1% active; AID 1461; active = well fitted curve in the direction sought with a large enough effect; inconclusive = small, poorly fitted or top-dose-only effect, or another doubt; inactive = no such curve, though single readings can be large; an effect the other way counts as inactive or inconclusive; note: potency is the fitted concentration of half-maximal effect; nearly all actives have a fitted effect of over 50% in size
Target sequence (Q6W5P4 whole entry, looked up): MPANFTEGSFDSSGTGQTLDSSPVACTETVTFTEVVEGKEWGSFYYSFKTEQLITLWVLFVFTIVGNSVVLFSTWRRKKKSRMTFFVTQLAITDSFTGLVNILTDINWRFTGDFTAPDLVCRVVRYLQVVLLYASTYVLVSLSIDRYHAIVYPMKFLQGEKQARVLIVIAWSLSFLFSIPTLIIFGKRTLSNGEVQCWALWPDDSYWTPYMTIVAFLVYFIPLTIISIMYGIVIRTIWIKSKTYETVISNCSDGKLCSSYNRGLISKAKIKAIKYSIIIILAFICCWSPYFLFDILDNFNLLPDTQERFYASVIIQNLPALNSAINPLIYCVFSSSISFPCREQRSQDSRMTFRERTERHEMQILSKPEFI
An asterisk follows results filed as active; ? = inconclusive; · = no result given; [ ] = dose if it differs, or a comment. Shown are actives, neighbours in structure and some others; about 11% of the full set was active somewhere. Unless noted, calls come from the whole dose curve; as a rule, active = well fitted inhibition curve with a large enough effect (not every such curve was filed as active); inconclusive = small, poorly fitted or top-dose-only effect, or another doubt; inactive = no such curve, though single readings can be large or run the other way. Unless noted, % is set by controls: 0 for no effect and ±100 for the full control effect.

SMILES	IMPase Li cell	HPGD block	PNC assembly inh	ALDH1A1 inh	IMPase inh	NPSR antag
COc1ccccc1NC(=O)NCC(=O)Nc1ccc(F)c(F)c1	-0.5%[38.3 µM]	-13.8%	?	-0.8%	8.1	-3.2%[46.1 µM]
COc1cc(NC(=O)c2ccccc2)c(OC)cc1NC(=O)CN1CCN(c2ccccn2)CC1	-2.0%[38.3 µM]	-19.9%	-11.7	15.8µM*	8.4	-25.2%[46.1 µM]
Cn1c(=O)c(-c2ccccc2)nc2cnc(Nc3ccccc3)nc21	-6.3%	·	·	9.8%	·	·
CCOC(=O)CCc1c(C)n[nH]c1C	-3.5%	·	·	-0.1%	·	18.6%
O=C(CSC1CS(=O)(=O)c2cc([N+](=O)[O-])ccc21)NNC(=O)c1ccc(Cl)cc1 (centres undefined)	·	·	·	·	·	6.0%
O=C(CCNS(=O)(=O)c1cccc2nonc12)NCc1cccs1	13.9%[38.3 µM]	-16.5%	52.0	20µM*	19.2	6.3%[46.1 µM]
COc1ccc(NC2=NCC(Cc3ccc(Br)cc3)S2)cc1 (centres undefined)	-7.3%	-24.8%	-91.7*	-4.5%	·	-33.0%
CCCc1cc(N2CCCC(C(=O)Nc3ccc(OC)cc3OC)C2)n2ncnc2n1 (centres undefined)	0.1%[38.3 µM]	28.2µM*	26.9	?	-12.8	-2.5%[46.1 µM]
O=C1C2CCCCC2C(=O)N1c1ccc(NC2CCCCC2)c([N+](=O)[O-])c1 (centres undefined)	14.4%	-28.9%	-21.2	10µM*	·	-36.1%
CCOC(=O)COc1ccc(/C=C/[N+](=O)[O-])c(OCC(=O)OCC)c1	16.6%[38.3 µM]	?	25.6	?	6.2	?
CC1(C)CC(=O)C(=CN2CCOCC2)C(=O)C1	2.9%	·	·	10µM*	·	44.1%
O=C(Cn1cc2c(n1)CCCCC2)NCCCN1CCOCC1	25.9%[38.3 µM]	-0.9%	-21.9	9.2%	-1.2	-2.1%[46.1 µM]
O=C(CSc1ncnc2ccccc12)Nc1cc(S(=O)(=O)N2CCCCC2)ccc1Cl	2.6%	-14.3%	?	4.6%	·	-19.9%
Cc1ccc(-c2nnn(CC(=O)N(Cc3ccco3)C(C(=O)NC3CCCC3)c3cccs3)n2)o1 (centres undefined)	15.6%	-11.9%	-100.0*	3.6%	8.0	-9.0%[46.1 µM]
CCOC(=O)c1c(NC(=O)CCl)sc(CN(C)C)c1-c1ccccc1	13.2%	·	·	7.08µM*	·	-24.6%
CN(C(=O)CSc1ccccc1C(=O)O)C1CCCCC1	28.8%[38.3 µM]	-5.9%	31.6	3.16µM*	-5.7	-5.1%[46.1 µM]
CSCCNC(=O)c1ccc(C(C)(C)C)cc1	-1.8%[38.3 µM]	14.1µM*	-22.3	-8.6%	2.1	4.7%[46.1 µM]
O=S1(=O)C=C(Oc2ccc(F)cc2)c2ccccc21	14.8%	-15.4%	13.8	?	1.7	-17.3%[46.1 µM]
CCOC(=O)c1c(-c2ccc(OC)cc2)csc1NC(=O)COc1ccc2c(C)cc(=O)oc2c1	3.2%	-27.8%	121.8	8.0%	-9.9	-22.2%
COC(=O)/C=C1\SC(=Nc2ccc(OC)cc2)NC1=O	-0.3%	·	·	-4.0%	·	-20.9%
Nc1nc(-c2ccc3c(c2)NC(=O)CO3)cs1	36.6%[38.3 µM]	17.8µM*	?	3.16µM*	-0.4	-11.8%[46.1 µM]
Cc1ccc(-c2csc(NC(=O)c3cccc([N+](=O)[O-])c3)n2)cc1	26.3%[38.3 µM]	-2.6%	-19.8	-11.6%	-6.2	-18.0%[46.1 µM]
COc1ccc(-n2c(=O)c(-c3cccs3)nc3cnc(N4CCNCC4)nc32)cc1	19.4%	?	·	?	·	·
CCCOc1ccc(C2C(C(=O)c3ccc(C)o3)=C(O)C(=O)N2Cc2cccnc2)cc1 (centres undefined)	10µM*	-14.0%	33.5	?	-26.7	?
CCN(CC)S(=O)(=O)c1ccc(NC(=O)CSc2cccc[n+]2[O-])cc1	22.4%[38.3 µM]	-11.8%	14.5	22.4µM*	-1.3	-1.3%[46.1 µM]
N#C/C(=C\c1c(N2CCC(C(N)=O)CC2)nc2ccccn2c1=O)C(=O)NCc1ccco1	-3.9%	-11.4%	27.7	?	-14.6	9.9%
CCOC(=O)c1c(-c2ccccc2)nc2ccc(Cl)cn12	-20.2%[38.3 µM]	-1.4%	-19.5	-2.9%	-0.6	-15.3%[46.1 µM]

Screening results from PubChem.
